The record followed here is the supplement of paper PMC8007513.

The assay deals with Trichoderma virens ATCC 9645. The experiment in a line: growth yield (OD600) with compound + IPBC relative to untreated control; higher = less growth inhibition. The note with it: compound concentration: 100 uM, IPBC concentration: 200 ng/ml. In short, it runs like this:
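Trichoderma virens ATCC 9645 spores, from potato dextrose agar plates grown for 7 days, were brought to 15,000 spores ml^−1 in potato dextrose broth and dispensed as 100 μl aliquots into 96-well plates. Each aliquot received library compounds at 100 μM final, with or without a biocide at 200 ng ml^−1, before growth at 30 °C and OD600 readings on a BioTek EL800 at 40 h and 72 h. Growth is expressed relative to the control containing neither agent and represents means of duplicate screens.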

Where a name gives a salt, the structure may show the parent alone. ± gives the standard error. Screen size: about 1,300 compounds; about 130 (10%) showed an effect of 50% or more. The list comes from a sample in which strong results are over-represented; it also holds similar structures and randomly drawn compounds.

As to `C[C@]12C/C(=C/O)C(=O)C[C@@H]1CC[C@@H]1[C@@H]2CC[C@@]2(C)[C@H]1CC[C@]2(C)O` [Oxymetholone] + CCCCNC(=O)OCC#CI [3-iodo-2-propynyl butylcarbamate (IPBC)], the growth yield is, setting by setting: (40 h) 112 ± 14%; (72 h) 105 ± 9.2%.

For `Oc1ncnc2[nH]ncc12` [Allopurinol] + CCCCNC(=O)OCC#CI [3-iodo-2-propynyl butylcarbamate (IPBC)], the growth yield came out at 93.4 ± 4.8% (40 h) and 94.28 ± 0.32% (72 h).

`Cc1cc(N)c2ccccc2[n+]1CCCCCCCCCC[n+]1c(C)cc(N)c2ccccc21` [Dequalinium dichloride] + CCCCNC(=O)OCC#CI [3-iodo-2-propynyl butylcarbamate (IPBC)]: the growth yield by setting is: (40 h) 3.81%; (72 h) 2.94%.

`COc1ncnc(NS(=O)(=O)c2ccc(N)cc2)c1OC` [Sulfadoxine] + CCCCNC(=O)OCC#CI [3-iodo-2-propynyl butylcarbamate (IPBC)]: the growth yield came to 72.6 ± 2.4% (40 h) and 84.7 ± 2.7% (72 h).

Regarding `Cc1[nH]cnc1CN1CCc2c(c3ccccc3n2C)C1=O` [Alosetron hydrochloride] + CCCCNC(=O)OCC#CI [3-iodo-2-propynyl butylcarbamate (IPBC)], the growth yield by setting is: (40 h) 85.5 ± 1.3%; (72 h) 87.89 ± 0.21%.

For `CC(C)(C)NC[C@@H](O)COc1cccc2c1CCCC2=O` [(+) -Levobunolol hydrochloride] + CCCCNC(=O)OCC#CI [3-iodo-2-propynyl butylcarbamate (IPBC)], the growth yield was found to be 97.8 ± 16% (40 h) and 99.1 ± 12% (72 h).

As to `CN(C)C(=O)Oc1cccc([N+](C)(C)C)c1` [Neostigmine bromide] + CCCCNC(=O)OCC#CI [3-iodo-2-propynyl butylcarbamate (IPBC)], the growth yield came to 83.4 ± 1.1% (40 h) and 92.19 ± 0.52% (72 h).

Regarding `CCN(C)C(=O)Oc1cccc([C@H](C)N(C)C)c1` [Rivastigmine] + CCCCNC(=O)OCC#CI [3-iodo-2-propynyl butylcarbamate (IPBC)], the growth yield came to 97.1 ± 4% (40 h) and 95.1 ± 3.7% (72 h).

`CN(CCCCCCCCCCN(C)C(=O)Oc1cccc([N+](C)(C)C)c1)C(=O)Oc1cccc([N+](C)(C)C)c1` [Demecarium bromide] + CCCCNC(=O)OCC#CI [3-iodo-2-propynyl butylcarbamate (IPBC)]: the growth yield runs as follows: (40 h) 3.97 ± 0.16%; (72 h) 2.73%.

For `C=C1c2cccc(O)c2C(=O)C2=C(O)[C@]3(O)C(=O)C(C(N)=O)=C(O)[C@@H](N(C)C)[C@@H]3[C@@H](O)[C@H]12` [Methacycline hydrochloride] + CCCCNC(=O)OCC#CI [3-iodo-2-propynyl butylcarbamate (IPBC)], the growth yield reads like this: (40 h) 94.2 ± 1.8%; (72 h) 93.7 ± 0.94%.

With `C[C@]1(Cn2ccnn2)[C@H](C(=O)O)N2C(=O)C[C@H]2S1(=O)=O` [Tazobactam] + CCCCNC(=O)OCC#CI [3-iodo-2-propynyl butylcarbamate (IPBC)], the growth yield runs as follows: (40 h) 84.5 ± 0.95%; (72 h) 87.15 ± 0.32%.

With `COc1cc2ncnc(Nc3ccc(F)c(Cl)c3)c2cc1OCCCN1CCOCC1` [Gefitinib] + CCCCNC(=O)OCC#CI [3-iodo-2-propynyl butylcarbamate (IPBC)], the growth yield by setting is: (40 h) 16.4 ± 5.2%; (72 h) 10.5 ± 0.63%.

For the molecule `CCCCOc1ccc(OCCCN2CCOCC2)cc1` [Pramoxine hydrochloride] + CCCCNC(=O)OCC#CI [3-iodo-2-propynyl butylcarbamate (IPBC)], the growth yield (40 h) amounted to 80.1 ± 2.2% and the growth yield (72 h) came out at 94 ± 3.1%.

For `C#Cc1cccc(Nc2ncnc3cc(OCCOC)c(OCCOC)cc23)c1` [Erlotinib] + CCCCNC(=O)OCC#CI [3-iodo-2-propynyl butylcarbamate (IPBC)], the growth yield was found to be 98.2 ± 11% (40 h) and 99.3 ± 3% (72 h).

For the molecule `C[C@]12C[C@H](O)[C@H]3[C@@H](CCC4=CC(=O)CC[C@@]43C)[C@@H]1CC[C@@H]2C(=O)CO` [Corticosterone] + CCCCNC(=O)OCC#CI [3-iodo-2-propynyl butylcarbamate (IPBC)], the growth yield is 94.2 ± 7.8% (40 h) and 96.6 ± 5.6% (72 h).

`CCCN1CCCC[C@H]1C(=O)Nc1c(C)cccc1C` [Ropivacaine hydrochloride] + CCCCNC(=O)OCC#CI [3-iodo-2-propynyl butylcarbamate (IPBC)]: the growth yield (40 h) came to 88.5 ± 1.4% and the growth yield (72 h) was determined as 91.98 ± 0.1%.

`C[C@]12C=CC(=O)C=C1CC[C@@H]1[C@@H]2[C@@H](O)C[C@@]2(C)[C@H]1CC[C@]2(O)C(=O)CO` [Prednisolone] + CCCCNC(=O)OCC#CI [3-iodo-2-propynyl butylcarbamate (IPBC)]: the growth yield is, setting by setting: (40 h) 82.8 ± 2.1%; (72 h) 92.5 ± 0.42%.

On to `O=C(O)Cc1cc(I)c(Oc2ccc(O)c(I)c2)c(I)c1` [Tiratricol, 3,3',5-triiodothyroacetic acid] + CCCCNC(=O)OCC#CI [3-iodo-2-propynyl butylcarbamate (IPBC)], for which the growth yield came out at 44 ± 1.8% (40 h) and 73.41 ± 0.63% (72 h).

For the molecule `NC(Cc1cc(I)c(Oc2cc(I)c(O)c(I)c2)c(I)c1)C(=O)O` (stereo not given) [Thyroxine (L)] + CCCCNC(=O)OCC#CI [3-iodo-2-propynyl butylcarbamate (IPBC)], the growth yield is, setting by setting: (40 h) 100 ± 11%; (72 h) 98.8 ± 9%.

Turning to `N[C@@H](Cc1cc(I)c(Oc2ccc(O)c(I)c2)c(I)c1)C(=O)O` [Liothyronine] + CCCCNC(=O)OCC#CI [3-iodo-2-propynyl butylcarbamate (IPBC)], the growth yield runs as follows: (40 h) 93.1 ± 10%; (72 h) 98.1 ± 6.4%.

On to `CCN(CC)CCNc1ccc(CO)c2sc3ccccc3c(=O)c12` [Hycanthone] + CCCCNC(=O)OCC#CI [3-iodo-2-propynyl butylcarbamate (IPBC)], for which the growth yield is, setting by setting: (40 h) 124 ± 2.7%; (72 h) 120 ± 0.63%.

Regarding `COc1cc(NC(C)CCCN)c2ncccc2c1` (stereo not given) [Primaquine diphosphate] + CCCCNC(=O)OCC#CI [3-iodo-2-propynyl butylcarbamate (IPBC)], the growth yield came out at 73.7 ± 11% (40 h) and 117.7 ± 1.1% (72 h).

Turning to `COc1ccc(OC)c(C(O)CNC(=O)CN)c1` (stereo not given) [Midodrine hydrochloride] + CCCCNC(=O)OCC#CI [3-iodo-2-propynyl butylcarbamate (IPBC)], the growth yield worked out at 96.1 ± 4.3% (40 h) and 104 ± 2.1% (72 h).

For the molecule `CCCC(C)(COC(N)=O)COC(=O)NC(C)C` (stereo not given) [Carisoprodol] + CCCCNC(=O)OCC#CI [3-iodo-2-propynyl butylcarbamate (IPBC)], the growth yield by setting is: (40 h) 84.8 ± 5.1%; (72 h) 92.7 ± 5.5%.

For the molecule `CC(CCc1ccccc1)NCC(O)c1ccc(O)c(C(N)=O)c1` (stereo not given) [Labetalol hydrochloride] + CCCCNC(=O)OCC#CI [3-iodo-2-propynyl butylcarbamate (IPBC)], the growth yield runs as follows: (40 h) 73.38 ± 0.32%; (72 h) 87.15 ± 0.1%.
